Reference: PubChem BioAssay (EPA / NIEHS)
“And” between values parts separate entries of the source, which are not always exact repeats. Identical values can stand only once. Some compounds were tested as several samples or in several runs, with calls that do not always agree. The source made the active and inactive calls. How the source made its calls: active means hit-call score of the fitted dose curve at least 0.9, where 1 is the maximum; inactive means score below 0.9.

Columns and labels:
[1] = read-out: serum amyloid A (SAA), SAA1 (gene 6288); test: BSK_CASM3C_SAA: BioMAP Diversity Plus: CASM3C Assay for serum amyloid A (SAA) Biomarker Activity (AID 2283049); details: primary human coronary artery smooth muscle cells; actives raise or lower the signal;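 further: SAA protein level quantified by ELISA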
[2] = BSK_CASM3C_SRB: Viability Assessment in the BioMAP Diversity Plus: CASM3C Assay (AID 2283050); details: primary human coronary artery smooth muscle cells;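 further: total protein by SRB staining as cytotoxicity measure in parallel cultures; cells exposed to compound for 24 h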
[3] = read-out: Thrombomodulin, THBD (gene 7056); test: BSK_CASM3C_Thrombomodulin: BioMAP Diversity Plus: CASM3C Assay for Thrombomodulin Biomarker Activity (AID 2283051); details: primary human coronary artery smooth muscle cells; actives raise or lower the signal;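 further: thrombomodulin protein level measured by ELISA 24 h after dosing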
[4] = read-out: Tissue Factor, F3 (gene 2152); test: BSK_CASM3C_TissueFactor: BioMAP Diversity Plus: CASM3C Assay for Tissue Factor Biomarker Activity (AID 2283052); details: primary human coronary artery smooth muscle cells; actives raise or lower the signal;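 further: cell surface tissue factor protein level read by ELISA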
[5] = read-out: Interferon-gamma inducible Protein 10 (IP10), CXCL10 (gene 3627); test: BSK_hDFCGF_IP10: BioMAP Diversity Plus: hDFCGF Assay for Interferon-gamma inducible Protein 10 (IP10) Biomarker Activity (AID 2283053); details: primary human foreskin fibroblasts; actives raise or lower the signal
Procedure, shortened: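 ELISA quantification of IP-10 after a 24 h chemical exposure of human dermal foreskin fibroblast primary cultures. Both increases and decreases versus DMSO fitted.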

[6] = read-out: Urokinase-type plasminogen activator receptor (uPAR), PLAUR (gene 5329); test: BSK_CASM3C_uPAR: BioMAP Diversity Plus: CASM3C Assay for Urokinase-type plasminogen activator receptor (uPAR) Biomarker Activity (AID 2283054); details: primary human coronary artery smooth muscle cells; actives raise or lower the signal;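 further: cell-surface uPAR protein level quantified by ELISA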
[7] = read-out: Vascular cell adhesion molecule 1 (VCAM1), VCAM1 (gene 7412); test: BSK_CASM3C_VCAM1: BioMAP Diversity Plus: CASM3C Assay for Vascular cell adhesion molecule 1 (VCAM1) Biomarker Activity (AID 2283055); details: primary human coronary artery smooth muscle cells; actives raise or lower the signal;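 further: VCAM-1 protein level quantified by ELISA on the cells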
[8] = read-out: Collagen III, COL3A1 (gene 1281); test: BSK_hDFCGF_CollagenIII: BioMAP Diversity Plus: hDFCGF Assay for Collagen III Biomarker Activity (AID 2283056); details: primary human foreskin fibroblasts; actives raise or lower the signal
Procedure, shortened: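 hDFCGF primary human dermal fibroblasts; 24 h chemical exposure; collagen III by ELISA; bidirectional curve fit vs DMSO baseline (gain or loss of signal).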

[9] = read-out: Epidermal growth factor receptor (EGFR), EGFR (gene 1956); test: BSK_hDFCGF_EGFR: BioMAP Diversity Plus: hDFCGF Assay for Epidermal growth factor receptor (EGFR) Biomarker Activity (AID 2283057); details: primary human foreskin fibroblasts; actives raise or lower the signal
Procedure, shortened: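 EGFR levels by ELISA in human dermal fibroblast cultures, 24 h post-treatment, fitted bidirectionally versus DMSO. Parallel wells stained with sulforhodamine B to detect overt cytotoxicity.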

[10] = read-out: Interleukin-8 (IL8), CXCL8 (gene 3576); test: BSK_hDFCGF_IL8: BioMAP Diversity Plus: hDFCGF Assay for Interleukin-8 (IL8) Biomarker Activity (AID 2283058); details: primary human foreskin fibroblasts; actives raise or lower the signal
Procedure, shortened: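 ELISA read-out of IL-8 from primary human foreskin fibroblast cultures taken 24 h after dosing; values are bidirectional fits relative to DMSO vehicle.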

Measured: AC50

O=C(O)C(F)(F)C(F)(F)C(=O)O
inactive: [1] | [2] | [3] | [4] | [5] | [6] | [7] | [8] | [9] | [10]
active: [5] 17.2 µM

Cc1ccc2c(c1N)C(=O)c1ccccc1C2=O
active: [6] 20 µM | [8] 20 µM
inactive: all other assays above

FC(F)(F)C(F)(C(F)(F)F)C(F)(F)C(F)(F)CC1CO1 (configuration not stated)
inactive: all assays above

N#Cc1cc([N+](=O)[O-])ccc1N
inactive: all assays above

CCOP(=S)(OCC)SCS(=O)(=O)CC
inactive: all assays above

ClC(Cl)(Cl)c1ccccc1
inactive: all assays above

O=C(O)C(F)(OC(F)(F)C(F)(F)C(F)(F)F)C(F)(F)F (configuration not stated)
inactive: [1] | [2] | [3] | [4] | [5] | [6] | [7] | [8] | [9] | [10]
active: [3] 2.48 µM

C=CC(=O)OCC(F)(F)C(F)F
active: [1] 30 µM | [2] 39.8 µM and 43.6 µM | [3] 37.3 µM and 24.9 µM | [5] 34.9 µM and 29.2 µM | [7] 23.9 µM and 21.1 µM | [8] 994 nM and 23.9 µM | [10] 49.8 µM and 48.3 µM
inactive: [1] | [4] | [6] | [9]

CSC(C)(C)C=NO
inactive: all assays above

CCOP(=S)(S)OCC
inactive: all assays above

CCOP(=S)(OCC)SCSc1ccc(Cl)cc1
active: [4] 16.5 µM | [5] 8.28 µM | [7] 1.6 µM
inactive: all other assays above

Nc1ccc(Cl)cc1
inactive: all assays above

O=S(=O)(F)C(F)(F)C(F)(F)C(F)(F)C(F)(F)C(F)(F)C(F)(F)C(F)(F)C(F)(F)F
inactive: all assays above

Cc1cccc(N)c1
inactive: all assays above

CCCCOCCOP(=O)(OCCOCCCC)OCCOCCCC
active: [4] 1.99 µM | [7] 0.016 µM | [8] 0.016 µM
inactive: all other assays above

CCCCc1ccccc1
inactive: all assays above

CCOS(=O)(=O)OCC
inactive: all assays above

CCCCCCCc1ccc(O)cc1
inactive: [3] | [4] | [9]
active: [1] 34.4 µM | [2] 39 µM | [5] 22.6 µM | [6] 38 µM | [7] 28.5 µM | [8] 15.5 µM | [10] 35.1 µM

OCC(F)(F)OC(F)(F)C(F)(F)OC(F)(F)C(F)(F)OC(F)(F)CO
inactive: [1] | [2] | [3] | [4] | [6] | [7] | [8] | [9] | [10]
active: [5] 26.5 µM and 24.2 µM | [8] 14.9 µM

COC(=O)C(F)(F)C(F)(F)OC(F)(C(F)(F)F)C(F)(F)OC(F)=C(F)F (configuration not stated)
active: [5] 5.35 µM and 2.92 µM
inactive: all other assays above

O=C(O)C=CC(F)(C(F)(F)F)C(F)(F)F
inactive: all assays above

Nc1ccc([N+](=O)[O-])cc1Cl
active: [6] 0.0567 µM
inactive: all other assays above

ClC1=C(Cl)C2(Cl)C3C(Cl)C(Cl)CC3C1(Cl)C2(Cl)Cl (configuration not stated)
active: [1] 20 µM | [2] 33.9 µM | [3] 24.1 µM | [5] 7.58 µM | [7] 25.4 µM | [8] 6.06 µM | [10] 10.8 µM
inactive: [4] | [6] | [9]

OCC(F)(F)OC(F)(F)C(F)(F)OC(F)(F)C(F)(F)OC(F)(F)F
active: [1] 35 µM | [2] 32.9 µM and 44.3 µM | [7] 30 µM
inactive: [1] | [3] | [4] | [5] | [6] | [7] | [8] | [9] | [10]

CC(O)C(F)(F)C(F)(F)F (configuration not stated)
inactive: [1] | [2] | [3] | [4] | [5] | [6] | [7] | [8] | [9] | [10]
active: [3] 3.08 µM

O=P1(N(CCCl)CCCl)NCCCO1 (configuration not stated)
inactive: all assays above

OCC1CO1 (configuration not stated)
inactive: all assays above

Nc1ccc2ccccc2c1
active: [3] 12.5 µM
inactive: all other assays above

c1cc2c3c(cccc3c1)CC2
inactive: all assays above

CCCCC(CC)COC(=O)c1c(Br)c(Br)c(Br)c(Br)c1C(=O)OCC(CC)CCCC (configuration not stated)
active: [1] 14.7 µM
inactive: all other assays above

c1ccc2c(c1)sc1ccccc12
inactive: all assays above

N#Cc1c(-c2ccc(Cl)cc2)[nH]c(C(F)(F)F)c1Br
active: [1] 6.57 µM | [2] 0.865 µM | [4] 0.224 µM | [5] 20 µM | [6] 0.773 µM | [7] 30.1 µM | [8] 0.0161 µM
inactive: [3] | [9] | [10]

CCOP(=S)(NC(C)C)Oc1ccccc1C(=O)OC(C)C (configuration not stated)
inactive: all assays above

ClC(Cl)c1ccccc1
inactive: all assays above

CN(C)C(=O)Cl
inactive: all assays above

CC(Cc1ccc(OCC(=O)O)cc1)NCC(O)c1csc(C(F)(F)F)n1 (configuration not stated)
inactive: all assays above

CCCCN(CCCC)SN(C)C(=O)Oc1cccc2c1OC(C)(C)C2
inactive: [4] | [6] | [9]
active: [1] 31.3 µM | [2] 33.7 µM | [3] 29.1 µM | [5] 8.12 µM | [7] 13.4 µM | [8] 5.49 µM | [10] 16.2 µM

CCOP(=S)(OCC)SCSCC
inactive: all assays above

CC(C)(C)c1ccc(O)cc1
inactive: all assays above

CCOc1ccc(C(C)(C)COCc2cccc(Oc3ccccc3)c2)cc1
active: [3] 10.7 µM
inactive: all other assays above

C=CC(=O)OCC(CC)(COC(=O)C=C)COC(=O)C=C
inactive: [3]
active: [1] 0.624 µM | [2] 2.21 µM | [4] 0.847 µM | [5] 1.71 µM | [6] 1.97 µM | [7] 1.65 µM | [8] 1.03 µM | [9] 1.59 µM | [10] 3.17 µM
